In paper PMC7862700, “An all-to-all approach to the identification of sequence-specific readers for epigenetic DNA modifications on cytosine” one finds binding signal data, which are given here for 1 sequence.

Holding throughout (experiment): DAPPL (digital affinity profiling via proximity ligation, sequencing); 10 mM Tris-HCl pH 7.5, 50 mM NaCl, 1 mM DTT, 4% glycerol, room temperature, 30 min; GST-TFs on glutathione beads, 16-mer random dsDNA library, 0.1% formaldehyde crosslink after washing; high values mean tight binding
One experiment addresses T1, FEV (Homo sapiens, UniProt Q99581 1-238).
T1 sequence: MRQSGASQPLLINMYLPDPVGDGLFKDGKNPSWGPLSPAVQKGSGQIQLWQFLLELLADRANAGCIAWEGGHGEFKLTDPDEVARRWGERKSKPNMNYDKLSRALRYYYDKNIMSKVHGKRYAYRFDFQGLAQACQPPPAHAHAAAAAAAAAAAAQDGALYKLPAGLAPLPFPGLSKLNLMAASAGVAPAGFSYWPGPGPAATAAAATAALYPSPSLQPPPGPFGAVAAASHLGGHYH
The note with it: protein: recombinant; tags: N-terminal GST; dsDNA, one strand shown. In a few lines:
(§1)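 Human transcription factors were made in yeast as GST fusions, captured on glutathione beads and barcoded with DNA. With a tag-only sample included, the pool was incubated with 200 nmole of a random double-stranded 16-mer DNA library in Tris/NaCl/DTT/glycerol buffer at room temperature for 30 min, then crosslinked with 0.1% formaldehyde after washing, ligated by proximity, amplified and sequenced. For binding signal, each hexamer's read frequency for a factor is divided by its frequency for the tag-only sample.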

In the next experiment the target is ETV5 (Homo sapiens, UniProt P41161 1-510). As to conditions: protein: recombinant; tags: N-terminal GST; dsDNA, one strand shown. The gist of the method: as §1
ETV5, sequence (P41161 whole entry): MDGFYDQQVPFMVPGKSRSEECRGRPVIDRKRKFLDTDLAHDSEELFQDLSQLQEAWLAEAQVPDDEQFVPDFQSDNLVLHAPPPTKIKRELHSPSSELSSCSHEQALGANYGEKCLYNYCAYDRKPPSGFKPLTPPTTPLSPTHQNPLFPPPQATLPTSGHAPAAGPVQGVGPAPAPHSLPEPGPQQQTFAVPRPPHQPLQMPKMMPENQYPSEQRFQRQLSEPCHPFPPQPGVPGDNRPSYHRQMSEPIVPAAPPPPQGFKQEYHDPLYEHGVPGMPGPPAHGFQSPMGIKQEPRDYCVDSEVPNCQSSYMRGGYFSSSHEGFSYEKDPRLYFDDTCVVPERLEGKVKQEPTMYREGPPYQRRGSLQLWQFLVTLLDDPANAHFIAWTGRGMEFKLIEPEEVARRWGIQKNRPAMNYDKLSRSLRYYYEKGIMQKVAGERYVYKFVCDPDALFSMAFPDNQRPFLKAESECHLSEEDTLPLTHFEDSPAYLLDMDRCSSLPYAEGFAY
Another experiment has as its target HSF1 (Homo sapiens, UniProt Q00613 1-529). As to conditions: protein: recombinant; tags: N-terminal GST; chain copies: 3; dsDNA, one strand shown. In a few lines: as §1
The target of the next experiment is T2, SPIC (Homo sapiens, UniProt Q8N5J4 1-248).
T2 sequence: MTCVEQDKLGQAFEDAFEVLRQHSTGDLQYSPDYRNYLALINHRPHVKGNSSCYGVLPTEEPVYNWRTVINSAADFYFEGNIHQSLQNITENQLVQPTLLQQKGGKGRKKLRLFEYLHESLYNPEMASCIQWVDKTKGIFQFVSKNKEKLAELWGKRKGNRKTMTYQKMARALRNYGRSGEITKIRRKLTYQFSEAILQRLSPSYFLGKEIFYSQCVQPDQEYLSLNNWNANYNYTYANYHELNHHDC
The note with it: protein: recombinant; tags: N-terminal GST; dsDNA, one strand shown. The gist of the method:
as §1

The target of the next experiment is ELF4 (Homo sapiens, UniProt Q99607 1-663). As to conditions: protein: recombinant; tags: N-terminal GST; dsDNA, one strand shown. The gist of the method: as §1
ELF4, sequence (Q99607 whole entry): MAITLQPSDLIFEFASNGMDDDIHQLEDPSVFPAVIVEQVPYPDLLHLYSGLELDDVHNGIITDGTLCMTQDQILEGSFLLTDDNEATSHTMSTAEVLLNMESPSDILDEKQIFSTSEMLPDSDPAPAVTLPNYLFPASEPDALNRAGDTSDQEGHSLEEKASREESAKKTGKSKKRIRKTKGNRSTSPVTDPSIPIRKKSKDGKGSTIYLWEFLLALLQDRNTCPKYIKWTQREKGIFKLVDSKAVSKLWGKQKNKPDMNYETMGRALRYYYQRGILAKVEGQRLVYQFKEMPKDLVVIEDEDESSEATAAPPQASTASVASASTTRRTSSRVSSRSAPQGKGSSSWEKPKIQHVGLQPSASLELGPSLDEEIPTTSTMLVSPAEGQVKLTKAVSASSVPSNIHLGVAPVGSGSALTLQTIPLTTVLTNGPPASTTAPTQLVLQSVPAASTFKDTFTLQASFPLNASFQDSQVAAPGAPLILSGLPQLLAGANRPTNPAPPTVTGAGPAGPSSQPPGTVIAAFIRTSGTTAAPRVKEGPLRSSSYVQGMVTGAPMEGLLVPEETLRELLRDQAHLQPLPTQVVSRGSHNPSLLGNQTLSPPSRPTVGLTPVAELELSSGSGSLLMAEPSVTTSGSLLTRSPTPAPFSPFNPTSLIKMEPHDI
The target in another experiment is T3, ELK4 (Homo sapiens, UniProt P28324-2 1-405).
T3 sequence: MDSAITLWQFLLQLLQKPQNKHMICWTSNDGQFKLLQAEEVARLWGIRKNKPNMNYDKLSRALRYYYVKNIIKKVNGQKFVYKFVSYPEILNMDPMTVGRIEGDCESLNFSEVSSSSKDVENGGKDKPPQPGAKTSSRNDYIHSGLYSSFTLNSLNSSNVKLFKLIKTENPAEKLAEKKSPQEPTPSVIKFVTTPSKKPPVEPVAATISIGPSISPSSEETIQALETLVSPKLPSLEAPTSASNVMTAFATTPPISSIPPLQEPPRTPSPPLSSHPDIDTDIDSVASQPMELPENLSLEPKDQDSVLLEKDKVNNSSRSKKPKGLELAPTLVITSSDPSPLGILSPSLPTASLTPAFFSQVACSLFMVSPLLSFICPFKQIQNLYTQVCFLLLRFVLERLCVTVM
The note with it: protein: recombinant; tags: N-terminal GST; dsDNA, one strand shown. In a few lines:
as §1

For the next experiment, the target named is T4, ETV2 (Homo sapiens, UniProt O00321 1-342).
T4 sequence: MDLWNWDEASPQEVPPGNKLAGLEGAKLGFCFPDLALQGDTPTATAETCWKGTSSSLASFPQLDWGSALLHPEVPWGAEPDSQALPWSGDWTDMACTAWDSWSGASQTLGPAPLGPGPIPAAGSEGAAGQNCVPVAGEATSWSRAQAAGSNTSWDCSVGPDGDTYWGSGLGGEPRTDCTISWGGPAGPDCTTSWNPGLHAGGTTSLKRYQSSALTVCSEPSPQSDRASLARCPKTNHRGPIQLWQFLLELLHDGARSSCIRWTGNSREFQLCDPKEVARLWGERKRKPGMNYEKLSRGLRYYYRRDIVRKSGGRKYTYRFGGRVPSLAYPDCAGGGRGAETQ
As to conditions: protein: recombinant; tags: N-terminal GST; dsDNA, one strand shown. The gist of the method: as §1

In the next experiment the target is T5, ELF3 (Homo sapiens, UniProt P78545 1-371).
T5 sequence: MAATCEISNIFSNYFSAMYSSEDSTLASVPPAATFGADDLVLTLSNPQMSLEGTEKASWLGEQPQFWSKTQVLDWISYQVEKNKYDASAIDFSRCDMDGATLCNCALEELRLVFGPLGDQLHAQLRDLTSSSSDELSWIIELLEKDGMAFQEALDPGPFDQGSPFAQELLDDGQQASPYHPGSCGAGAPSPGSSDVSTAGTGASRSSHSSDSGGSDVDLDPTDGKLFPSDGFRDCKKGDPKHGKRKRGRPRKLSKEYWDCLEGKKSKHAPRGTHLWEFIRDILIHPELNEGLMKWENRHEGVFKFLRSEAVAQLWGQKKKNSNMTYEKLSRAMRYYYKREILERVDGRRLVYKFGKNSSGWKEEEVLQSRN
As to conditions: protein: recombinant; tags: N-terminal GST; dsDNA, one strand shown. The gist of the method:
as §1

A further experiment concerns the target CRX (Homo sapiens, UniProt O43186 1-299). The note with it: protein: recombinant; tags: N-terminal GST; dsDNA, one strand shown. In a few lines:
as §1

Another experiment has as its target ETV1 (Homo sapiens, UniProt P50549 1-477). The note with it: protein: recombinant; tags: N-terminal GST; dsDNA, one strand shown. The gist of the method: as §1
A further experiment has as its target T6, ERF (Homo sapiens, UniProt P50548 1-548).
T6 sequence: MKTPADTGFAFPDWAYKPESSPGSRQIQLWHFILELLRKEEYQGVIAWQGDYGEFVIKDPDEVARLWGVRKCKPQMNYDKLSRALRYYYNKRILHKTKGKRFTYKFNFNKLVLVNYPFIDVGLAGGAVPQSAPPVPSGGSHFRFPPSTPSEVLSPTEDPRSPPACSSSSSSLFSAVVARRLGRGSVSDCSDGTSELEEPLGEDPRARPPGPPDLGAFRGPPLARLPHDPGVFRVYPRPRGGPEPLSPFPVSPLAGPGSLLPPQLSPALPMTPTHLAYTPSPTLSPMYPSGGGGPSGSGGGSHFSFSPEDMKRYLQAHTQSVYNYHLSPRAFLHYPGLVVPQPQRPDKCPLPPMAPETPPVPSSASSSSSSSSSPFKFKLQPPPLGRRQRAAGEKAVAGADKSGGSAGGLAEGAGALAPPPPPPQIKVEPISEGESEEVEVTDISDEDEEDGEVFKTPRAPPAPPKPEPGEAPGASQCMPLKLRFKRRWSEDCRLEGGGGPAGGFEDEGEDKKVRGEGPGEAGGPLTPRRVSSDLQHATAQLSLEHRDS
The note with it: protein: recombinant; tags: N-terminal GST; dsDNA, one strand shown. In a few lines:
as §1

For a further experiment, the target named is T7, ETV3L (Homo sapiens, UniProt Q6ZN32 1-361).
T7 sequence: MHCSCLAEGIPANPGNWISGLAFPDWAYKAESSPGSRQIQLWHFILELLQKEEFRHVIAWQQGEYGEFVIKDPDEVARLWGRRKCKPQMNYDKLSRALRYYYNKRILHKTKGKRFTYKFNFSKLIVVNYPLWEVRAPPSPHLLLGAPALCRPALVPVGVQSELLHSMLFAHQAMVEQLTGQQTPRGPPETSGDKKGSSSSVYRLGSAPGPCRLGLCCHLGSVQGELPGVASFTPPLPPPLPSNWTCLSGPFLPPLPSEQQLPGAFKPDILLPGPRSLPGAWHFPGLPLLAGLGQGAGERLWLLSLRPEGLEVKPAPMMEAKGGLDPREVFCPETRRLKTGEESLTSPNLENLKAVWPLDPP
The note with it: protein: recombinant; tags: N-terminal GST; dsDNA, one strand shown. In a few lines:
as §1

Another experiment addresses T8, ETS2 (Homo sapiens, UniProt P15036 1-469).
T8 sequence: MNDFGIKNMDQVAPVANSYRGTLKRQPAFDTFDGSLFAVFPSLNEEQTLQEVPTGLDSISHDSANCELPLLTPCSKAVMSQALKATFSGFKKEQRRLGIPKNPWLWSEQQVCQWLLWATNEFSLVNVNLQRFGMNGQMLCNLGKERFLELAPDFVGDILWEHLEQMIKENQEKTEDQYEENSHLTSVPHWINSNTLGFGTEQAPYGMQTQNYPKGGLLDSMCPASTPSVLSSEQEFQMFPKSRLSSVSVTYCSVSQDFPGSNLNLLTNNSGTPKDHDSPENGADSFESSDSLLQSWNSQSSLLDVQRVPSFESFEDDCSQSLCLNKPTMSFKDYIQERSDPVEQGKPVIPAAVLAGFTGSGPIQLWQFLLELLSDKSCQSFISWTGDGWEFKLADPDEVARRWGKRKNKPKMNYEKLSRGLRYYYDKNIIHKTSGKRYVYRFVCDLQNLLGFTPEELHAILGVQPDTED
The note with it: protein: recombinant; tags: N-terminal GST; dsDNA, one strand shown. In a few lines: as §1

The target of a further experiment is T9, SPDEF (Homo sapiens, UniProt O95238 1-335).
T9 sequence: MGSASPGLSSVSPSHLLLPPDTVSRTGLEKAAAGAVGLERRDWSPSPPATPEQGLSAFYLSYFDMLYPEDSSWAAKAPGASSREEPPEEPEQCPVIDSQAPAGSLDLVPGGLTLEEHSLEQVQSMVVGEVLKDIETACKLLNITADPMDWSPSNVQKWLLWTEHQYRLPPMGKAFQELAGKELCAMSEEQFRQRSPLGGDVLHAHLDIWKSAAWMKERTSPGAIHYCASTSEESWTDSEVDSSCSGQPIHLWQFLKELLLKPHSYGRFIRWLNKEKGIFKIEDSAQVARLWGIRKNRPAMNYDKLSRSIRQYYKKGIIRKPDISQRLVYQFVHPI
The note with it: protein: recombinant; tags: N-terminal GST; dsDNA, one strand shown. In a few lines:
as §1

The target in the next experiment is T10, ETV7 (Homo sapiens, UniProt Q9Y603 1-341).
T10 sequence: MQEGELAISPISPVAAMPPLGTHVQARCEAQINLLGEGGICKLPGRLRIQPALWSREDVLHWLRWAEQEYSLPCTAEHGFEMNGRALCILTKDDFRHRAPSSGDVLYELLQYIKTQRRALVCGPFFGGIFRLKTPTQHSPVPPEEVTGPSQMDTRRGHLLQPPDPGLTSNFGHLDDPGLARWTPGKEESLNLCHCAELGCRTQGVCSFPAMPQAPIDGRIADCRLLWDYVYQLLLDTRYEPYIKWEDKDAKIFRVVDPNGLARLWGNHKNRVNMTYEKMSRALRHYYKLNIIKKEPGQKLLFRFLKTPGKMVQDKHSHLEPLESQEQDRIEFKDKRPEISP
The note with it: protein: recombinant; tags: N-terminal GST; dsDNA, one strand shown. The gist of the method: as §1

The target in the next experiment is T11, ELF5 (Homo sapiens, UniProt Q9UKW6-2 1-255).
T11 sequence: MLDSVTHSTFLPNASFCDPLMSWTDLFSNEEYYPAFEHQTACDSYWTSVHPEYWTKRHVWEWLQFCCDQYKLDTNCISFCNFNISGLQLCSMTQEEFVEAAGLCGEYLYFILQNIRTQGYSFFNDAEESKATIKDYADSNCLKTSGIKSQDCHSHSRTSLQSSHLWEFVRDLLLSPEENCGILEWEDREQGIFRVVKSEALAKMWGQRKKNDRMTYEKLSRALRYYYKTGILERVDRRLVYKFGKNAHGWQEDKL
As to conditions: protein: recombinant; tags: N-terminal GST; dsDNA, one strand shown. The gist of the method: as §1

In another experiment the target is T12, ETV3 (Homo sapiens, UniProt P41162-2 1-143).
T12 sequence: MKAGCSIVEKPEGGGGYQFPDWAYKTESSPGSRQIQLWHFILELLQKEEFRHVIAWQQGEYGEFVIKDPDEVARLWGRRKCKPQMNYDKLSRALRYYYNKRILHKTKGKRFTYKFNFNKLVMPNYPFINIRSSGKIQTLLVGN
The note with it: protein: recombinant; tags: N-terminal GST; dsDNA, one strand shown. The gist of the method:
as §1

Another experiment has as its target ETV6 (Homo sapiens, UniProt P41212 1-452). The note with it: protein: recombinant; tags: N-terminal GST; dsDNA, one strand shown. The gist of the method: as §1

ETV6, sequence (P41212 whole entry): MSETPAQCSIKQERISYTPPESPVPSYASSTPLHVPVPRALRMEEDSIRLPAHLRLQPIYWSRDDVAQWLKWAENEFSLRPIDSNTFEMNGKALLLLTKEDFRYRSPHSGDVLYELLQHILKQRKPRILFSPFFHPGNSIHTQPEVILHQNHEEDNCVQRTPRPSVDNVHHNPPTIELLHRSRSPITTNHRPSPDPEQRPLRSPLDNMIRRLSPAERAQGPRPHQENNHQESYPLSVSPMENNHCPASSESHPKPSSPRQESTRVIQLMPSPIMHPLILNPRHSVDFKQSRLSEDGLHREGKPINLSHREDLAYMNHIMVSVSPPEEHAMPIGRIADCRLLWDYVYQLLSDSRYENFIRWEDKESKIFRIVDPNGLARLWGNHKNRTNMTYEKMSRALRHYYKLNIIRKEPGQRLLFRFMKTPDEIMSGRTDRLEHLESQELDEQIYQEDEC
CRX, sequence (O43186 whole entry): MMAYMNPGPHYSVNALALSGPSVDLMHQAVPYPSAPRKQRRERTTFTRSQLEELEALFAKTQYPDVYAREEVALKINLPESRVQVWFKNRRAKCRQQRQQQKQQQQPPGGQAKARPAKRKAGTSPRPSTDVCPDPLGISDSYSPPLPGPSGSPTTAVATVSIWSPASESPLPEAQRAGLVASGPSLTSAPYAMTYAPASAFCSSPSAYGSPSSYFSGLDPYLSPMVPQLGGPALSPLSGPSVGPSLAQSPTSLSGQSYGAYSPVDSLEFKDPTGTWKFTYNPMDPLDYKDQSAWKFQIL
HSF1, sequence (Q00613 whole entry): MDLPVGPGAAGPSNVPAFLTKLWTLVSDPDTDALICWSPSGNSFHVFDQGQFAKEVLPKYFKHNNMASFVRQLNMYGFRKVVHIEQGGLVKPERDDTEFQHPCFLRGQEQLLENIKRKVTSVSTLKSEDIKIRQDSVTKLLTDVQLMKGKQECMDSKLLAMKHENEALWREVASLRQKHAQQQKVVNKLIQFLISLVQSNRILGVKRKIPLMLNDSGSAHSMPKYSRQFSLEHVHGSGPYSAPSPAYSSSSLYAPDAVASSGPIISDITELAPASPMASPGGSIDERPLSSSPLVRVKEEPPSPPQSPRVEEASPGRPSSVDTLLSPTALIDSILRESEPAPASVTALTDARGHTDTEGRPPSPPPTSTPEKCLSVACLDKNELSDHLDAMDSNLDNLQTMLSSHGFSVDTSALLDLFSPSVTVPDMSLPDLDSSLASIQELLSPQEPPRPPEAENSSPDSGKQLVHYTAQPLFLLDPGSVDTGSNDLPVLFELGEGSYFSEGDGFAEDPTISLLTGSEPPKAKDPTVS
ETV1, sequence (P50549 whole entry): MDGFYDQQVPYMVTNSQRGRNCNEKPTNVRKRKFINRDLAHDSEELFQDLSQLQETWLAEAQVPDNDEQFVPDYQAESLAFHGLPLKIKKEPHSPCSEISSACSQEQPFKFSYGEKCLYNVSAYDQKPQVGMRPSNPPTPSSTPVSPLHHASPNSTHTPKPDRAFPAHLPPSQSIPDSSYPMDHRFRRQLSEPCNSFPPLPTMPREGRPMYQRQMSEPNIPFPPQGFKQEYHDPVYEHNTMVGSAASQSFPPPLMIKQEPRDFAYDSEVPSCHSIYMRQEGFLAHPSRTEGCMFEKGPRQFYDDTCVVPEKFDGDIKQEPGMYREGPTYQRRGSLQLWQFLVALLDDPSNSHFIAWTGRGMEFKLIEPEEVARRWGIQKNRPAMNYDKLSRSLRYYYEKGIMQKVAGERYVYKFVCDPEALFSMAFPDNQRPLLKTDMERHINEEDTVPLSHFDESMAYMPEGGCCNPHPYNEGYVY

In the case of TGCTAA, the binding signal with FEV is 1.29 fold enrichment (6-mer frequency, TF over GST control); with ETV5, 1.29 fold enrichment (6-mer frequency, TF over GST control); with HSF1, 1.32 fold enrichment (6-mer frequency, TF over GST control); with SPIC, 1.26 fold enrichment (6-mer frequency, TF over GST control); with ELF4, 1.28 fold enrichment (6-mer frequency, TF over GST control); in the experiment with ELK4, 1.42 fold enrichment (6-mer frequency, TF over GST control). Moreover, the binding signal in the experiment with ETV2 was 1.24 fold enrichment (6-mer frequency, TF over GST control); in the experiment with ELF3, 1.15 fold enrichment (6-mer frequency, TF over GST control); in the experiment with CRX, 1.8 fold enrichment (6-mer frequency, TF over GST control); in the experiment with ETV1 it was 1.39 fold enrichment (6-mer frequency, TF over GST control); in the experiment with ERF, 1.13 fold enrichment (6-mer frequency, TF over GST control); in the experiment with ETV3L, 1.25 fold enrichment (6-mer frequency, TF over GST control). In addition, the binding signal in the experiment with ETS2 is 1.34 fold enrichment (6-mer frequency, TF over GST control); with SPDEF it was 1.32 fold enrichment (6-mer frequency, TF over GST control); in the experiment with ETV7 it was 1.28 fold enrichment (6-mer frequency, TF over GST control); with ELF5, 1.25 fold enrichment (6-mer frequency, TF over GST control); with ETV3 it was 1.22 fold enrichment (6-mer frequency, TF over GST control); with ETV6, 1.29 fold enrichment (6-mer frequency, TF over GST control).
